# Laboratory results taken from ChEMBL document CHEMBL3988442, “University of Dundee, Small-Polar-MMV Screening Library” (2021).
# The campaign covered roughly 48,000 compounds. About 13,000 (27%) showed an effect of 50% or more. The list shows a part of the results.
# Tested on: Wolbachia pipientis
# Experiment: Anti-Wolbachia Cell-Based Screen
# Format: functional
# Set-up: scale not given: in the data most compounds retested in dose-response had high values
# Settings: 5 µM
row,SMILES,Percent Effect [%]
1,Cc1ccc(F)c(CNc2ccn(CCC(N)=O)n2)c1,-13.86
2,O=C(c1ccc(F)c(Cl)c1)N1C[C@@H]2CC[C@H](C1)N(Cc1ccccc1)C2,2.522
3,O=C(NC1CCCCC1)c1ccc(Oc2ccc3nncn3n2)cc1,113.3
4,COCC1CN(S(=O)(=O)c2cccs2)Cc2ncnn2C1 (centres undefined),-4.986
5,CCCn1cnc(S(=O)(=O)Nc2cccnc2-n2cccn2)c1,0.1975
6,COc1ccccc1OC1CN(C(=O)Cc2c(C)nc(N)nc2C)C1,-25.47
7,O=C(c1ccc2ccccc2c1)C1CCCN(C(=O)Cn2cncn2)C1 (centres undefined),2.145
8,O=C(NCCC(O)c1ccco1)c1ccccc1Br (centres undefined),14.27
9,O=C1CCC(C(=O)N(Cc2ccsc2)CC2CCCO2)=NN1 (centres undefined),39.45
10,Cc1nnc(CN2CCCC2c2ccc3c(c2)OCCCO3)n1C (centres undefined),-16.28
11,COc1cccc(C(CO)NC(=O)Cc2ccc(F)c(Br)c2)c1 (centres undefined),1.843
12,O=C(NC1CCc2nccn2C1)c1ccc(OCC2CC2)nc1 (centres undefined),-10.39
13,COC(=O)CNc1cc(C(=O)NCC(F)(F)F)cc(F)c1C,5.099
14,COc1ccc(-c2cc(C3CCOC3)c(C#N)c(N)n2)cn1 (centres undefined),-5.09
15,Cc1nc(CC2CCCN(Cc3nc4ccccc4c(=O)[nH]3)C2)no1 (centres undefined),-3.308
16,c1ccc2nc(NCC3(N4CCOCC4)CCSC3)cnc2c1 (centres undefined),-14.05
17,CN(C)S(=O)(=O)N1C[C@@H]2CC[C@H](C1)N(Cc1ccc3nsnc3c1)C2,4.433
18,COc1ccccc1CN1CC[C@H]2[C@@H](C1)[C@H](c1ccsc1)CN2C(C)=O,109
19,CNc1ncc(CN2CCCC2c2[nH]ncc2C(=O)N(C)C)cn1 (centres undefined),118.3
20,O=C(c1cn(Cc2ccc(Cl)cc2)nn1)N1CCCO1,-12.44
21,O=C(c1cc(F)ccc1F)C1CCN(C(=O)c2ccc(=O)[nH]n2)CC1,6.401
22,Cc1nccn1-c1ccc(C(C)NCCC(C)C)cc1 (centres undefined),-1.351
23,O=C(CCc1ccccc1F)N1CCC(Nc2cccnn2)CC1,101.4
24,Cn1c2ccccc2c2ncn(CCN3CCOCC3)c(=O)c21,100.8
25,COCC(=O)NCCC(=O)N1CCN(S(=O)(=O)c2ccc(Br)cc2)CC1,15.42
26,CC(C)Oc1ccc(C(=O)N2CC[C@H](O)[C@@H](n3ccnc3)CC2)cc1,122.3

row,SMILES,Percent Effect [%]
1,CCCc1n[nH]c(C2CN(CCNC3CCCCC3)CCO2)n1 (centres undefined),8.814
2,CN1CCOC(CN(C(=O)COc2ccccc2)c2nccs2)C1 (centres undefined),132.7
3,O=C(NC1CCCC1)NC1CCc2[nH]c(=O)ccc2C1 (centres undefined),2.289
4,O=C(CCc1ccccc1)N1CCN(C(=O)c2ccc[nH]2)CC1,0.009024
5,CN1CCOCC2(CCCN(C(=O)c3cn(C)cn3)C2)C1.O=C(O)C(F)(F)F (centres undefined),-3.228
6,CC(C)Cn1cncc1CNC(=O)c1cccc(-n2cnnc2)c1,1.824
7,Cn1ncc2c(=O)[nH]c(CN3CCCC3CC3CCCCC3)nc21 (centres undefined),-0.1708
8,COc1ccccc1OCCC(=O)NCc1ncc(C)c(OC)c1C,-4.89
9,CNC(=O)c1cnc(/C=C/c2cc(OC)c(O)c(OC)c2)s1,-7.095
10,O=C1CCOC[C@]2(CN(Cc3ccccc3)C[C@H]2c2cccc(F)c2)N1,100.5
11,CCn1cnnc1CNC(=O)N1CCN(C(C)C)CC1,131.3
12,Cc1noc(C)c1CN(C)c1nc(C2CCCC2)nc2c1cnn2C,118.2
13,O=C(O)[C@@H]1CN(Cc2c[nH]c(CC3CCCC3)n2)C[C@H]1c1ccncc1,-4.479
14,O=C(C1CCCO1)N1CCCn2c(nnc2Cn2ccnc2)C1.O=C(O)C(F)(F)F (centres undefined),-15.24
15,CC(=O)c1ccc(N2CCN(C(=O)NC(C)c3ccc(C)o3)CC2)cc1 (centres undefined),-3.361
16,COC(=O)c1ccc(/C=C/c2ncc(C(=O)O)s2)cc1,5.854
17,Cc1cn2c(n1)CCC(NC(=O)c1cncnc1C)C2 (centres undefined),122.4
18,Cc1cc(CN2CCOC(C)(C(=O)N3CCOCC3)C2)no1 (centres undefined),109.8
19,O=C(NCCn1nc2ccccn2c1=O)c1cc(C2CC2)[nH]n1,7.505
20,CCS(=O)(=O)N1Cc2nccn2CC(COc2cccnc2)C1 (centres undefined),-25.66
21,O=C(C1CC1)N1C[C@@H](F)[C@@H](OCc2nc3cc(F)ccc3[nH]2)C1,-13.75
22,CN(C(=O)CNC(=O)CC(C)(C)C)C1CCN(c2ccccn2)CC1,12.99
23,COc1ccc(C(=O)NS(C)(=O)=O)cc1-c1ccccc1,-13.07
24,Cc1ccccc1-c1ncc(CNCc2csc(C(C)C)n2)s1,-1.637
25,CCCc1n[nH]c(=O)n1[C@@H](CC)c1ccccc1,92.4
26,CCc1cc(C(=O)NCC2CCN(Cc3cccc(C)n3)C2)on1 (centres undefined),1.32

row,SMILES,Percent Effect [%]
1,COc1cc(CNCCn2cccn2)c2c(c1)CC(C)O2 (centres undefined),-3.376
2,Cc1ccc(CN2CCOCC3(C2)CN(c2ccc(C)s2)C(=O)CO3)o1.O=C(O)C(F)(F)F (centres undefined),3.651
3,COCCN1CCC2(CC1)CC(NCc1cncn1C)c1ccccc12.O=C(O)C(F)(F)F.O=C(O)C(F)(F)F (centres undefined),-4.638
4,O=C(c1ccnnc1)N1CCO[C@H]2[C@@H](OCc3cccnc3)CC[C@@H]21,-4.529
5,O=C(NCc1ccccn1)N(Cc1ccc(F)cc1F)C1CC1,-2.472
6,Cc1ccc(CN2CC[C@@H]3[C@@H](CO[C@H]3CN3CCN(C)CC3)C2)cc1.O=C(O)C(F)(F)F.O=C(O)C(F)(F)F.O=C(O)C(F)(F)F,118.8
7,CCC(=O)N1CCc2c(O)nc(C3CCCCN3C(=O)C3CC3)nc2C1 (centres undefined),88.1
8,Cc1ccc(C(=O)N2CCN(c3ccnc4ccsc34)CC2)o1,5.784
9,Cc1nn(C)c(C)c1CNCc1ccc(N2CCOCC2)nc1.Cl,-2.34
10,CSCCN1CCN(c2nc(N)ncc2C)CC1,-15.55
11,Cc1noc(C)c1CN1C[C@@H](NC(=O)N(C)C)[C@H](C(C)C)C1,-17.12
12,CCN(Cc1cccc(C)c1)Cn1nc(C)c2c(C)onc2c1=O,127.1
13,CC(=O)C(Cc1ccccc1)NC(=O)CSc1nccn1C1CC1 (centres undefined),4.235
14,CC(C)c1nn(C)c(N(C)C)c1CNCCC(=O)NC1CCCCC1,102.1
15,O=C(COc1cccc(Br)c1)N1CCOCC1c1ncon1 (centres undefined),-1.613
16,CC(C)N1[C@H](CN2CCCC2)C[C@@H]2CN(Cc3ccoc3)CC[C@@H]21.O=C(O)C(F)(F)F.O=C(O)C(F)(F)F.O=C(O)C(F)(F)F,-12.2
17,CO[C@H]1[C@@H]2CC[C@H]1CN(c1nc(C)nc3sccc13)C2,2.93
18,O=C(c1ccc2c(c1)COC2)N1CCC(Nc2cccnn2)CC1,2.056
19,CCn1c(CN(C)C)nnc1C1CCN(Cc2ccccc2)CC1,3.823
20,CC(O)CN1CCN(C(=O)c2ccn(-c3cccc(Cl)c3)n2)CC1 (centres undefined),1.72
21,Cc1ccc(CN2CCc3nnc(COCCN(C)C)n3CC2)o1.O=C(O)C(F)(F)F.O=C(O)C(F)(F)F,95.05
22,Cc1cccc(C(=O)N2CCCn3c(CN4CCCCC4)nnc3C2)c1,-5.352
23,CCNc1nc(C)c(C(=O)N(C)Cc2noc(C)n2)s1,-18.27
24,NC(=O)[C@@H]1Cc2ccccc2CN1CCc1cccs1,-22.09
25,CCCC(C)Sc1nnnn1C1CCOCC1 (centres undefined),-26.91
26,O=S(=O)(CCCN1CCCCC1Cn1cncn1)c1ccccc1 (centres undefined),108.5

row,SMILES,Percent Effect [%]
1,COc1ccc(-n2nnc(C(=O)NC(C)C)c2C2CC2)cc1,16.07
2,OC[C@H]1CCCN1c1nccc(-c2cncnc2C2CCCCC2)n1,101.1
3,CN(Cc1ccc2c(c1)OCO2)Cc1nc(-c2ccco2)no1,2.905
4,COc1ccc(C)cc1C(C)NC(=O)Cn1ccc(=O)n(C)c1=O (centres undefined),121.4
5,O=C1N[C@@H]2CCN(C(=O)c3ccccc3)[C@@H]2C(=O)N1c1ccc(F)cc1,9.769
6,CCN(CC)[C@@H]1CN(C(=O)c2ccc(C#N)cc2)[C@@H]2CCCO[C@H]12.O=C(O)C(F)(F)F,-2.681
7,Cc1cc2nc(C(C)C)cc(NCCNc3ncccc3C)n2n1,112.1
8,O=C(O)C(F)(F)F.O=C(c1cnccn1)N1C[C@@H]2CCN(c3cccnc3)C[C@@H]2C1,-9.697
9,CCOC(=O)C1(CCOC)CCN(Cc2nccn2CC)CC1,-7.374
10,CC(C)CNC(=O)c1cccc(Oc2ccc3nncn3n2)c1,96.36
11,Cc1nn(Cc2ccc(C(=O)NCCCN3CCCC3=O)o2)c(C)c1Br,118.7
12,CCOCc1nccc(-c2ccc(OCC)c(C(=O)O)c2)n1,-8.809
13,CN(C)C(C(=O)N1CC(c2ccccn2)C1)c1ccc2c(c1)OCO2 (centres undefined),-10.36
14,COc1ccc(CNc2cnn(CC(F)F)c2)cc1,98.47
15,Cc1csc(C2CCCN(C(=O)c3ccc(=O)n(C)n3)C2)n1 (centres undefined),3.739
16,Cc1ccc(OCC(C)NS(C)(=O)=O)cc1C (centres undefined),1.577
17,COc1cnc(C2(O)CCN(C(=O)c3ccccn3)CC2)c(OC)n1,107.9
18,COCCN(Cc1ccccn1)C(=O)CC1OCCc2ccsc21 (centres undefined),1.398
19,Cc1noc(C)c1CNc1cccc(C(=O)N(C)c2ccccc2)c1,8.742
20,O=C(CN1CCCS1(=O)=O)NCCOc1ccc2c(c1)CCC2,-4.434
21,CCCc1nccn1CCn1cnc2ccsc2c1=O,-10.48
22,c1ccc(-c2nccc(CNC3CCc4ncnn4C3)n2)cc1 (centres undefined),120.1
23,Cc1ccc(NC2CCCN(Cc3ccc(Cl)cc3)C2)nn1 (centres undefined),105.3
24,CCC(O)(CNCc1ncc[nH]1)c1ccc(Br)cc1 (centres undefined),-2.159
25,COc1cc2[nH]c(=O)c(CN3CCCC(CO)C3)cc2c(OC)c1OC (centres undefined),1.788
26,Cc1nc(-c2cccc(N3CCC(N4CCCC(C#N)C4)CC3)c2)cs1 (centres undefined),9.753
